Tg IFNy HTS – T. gondii growth inhibition under IFN-gamma; 69,000 compounds, 3.8% hits; Toxoplasma gondii growth in IFN-gamma-treated host cells; stronger effect = lower value; activity change, negative = inhibition, % (test concentration not listed); in the data active means activity change below about -70%, passing the limit was not always enough;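 further: host cells are HeLa cells infected with Toxoplasma gondii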
Active calls of the source: *; i = inactive; ! = not active in a repeat. Shown is part of a subset that was picked to be rich in hits.

SMILES | Tg IFNy HTS
COc1ccc(-c2nc3c(s2)CN(S(=O)(=O)c2ccccc2C)CC3)cc1OC | -94*
Cc1nc(OCC(=O)Nc2cc(F)ccc2C)c2ccccc2n1 | -13
Cc1oc(-c2cccc(Cl)c2)nc1CN1CCN(CC2CCCO2)CC1 (configuration not stated) | -12
CCCCOc1ccc(C(=O)CCN(CC)CC)cc1 | 69
CC1N(CC2CC2)C(=O)COC12CCN(C(=O)c1ccco1)CC2 (configuration not stated) | -6
CC(C)c1ccc(OCCN(C)Cc2cc3n(n2)CCCNC3)cc1 | -32
Cc1nc(NCC2CC2)nc2c1COCC21CCN(CC(=O)N(C)C)C1 (configuration not stated) | -10
COc1cccc(Oc2ccc(-n3cnnc3)cn2)c1 | 47
COc1ccc(CCNC(=O)C2CCCN2C(=O)Nc2ccc(C)cc2)cc1OC (configuration not stated) | 23
CC(C)c1noc(-c2cc(=O)n(CC(=O)Nc3ccc(F)cc3F)c3ccccc23)n1 | 6
COc1cc(N2Cc3cncn3CC(COCC(C)C)C2)ncn1 (configuration not stated) | 21
CC[C@@H]1C(=O)N(C)c2cnc(Nc3ccc(C(=O)NC4CCN(C)CC4)cc3OC)nc2N1C1CCCC1 | -76*
CCOC(=O)C1c2ccccc2Oc2ccccc21 | 23
O=C1NC2(CCN(C(=O)c3cc(-c4cccs4)[nH]n3)CC2)Nc2ccccc21 | 25
COc1cccc(-c2nc3c(s2)CN(S(=O)(=O)c2ccccc2C)CC3)c1 | -107*
Cc1ccc(Cl)cc1NC(=O)Cn1ncc2c(N3CCN(c4ccccn4)CC3)ncnc21 | -53
COc1ccccc1/C=C/c1nn2c(COc3ccc(F)cc3)nnc2s1 | -91*
CN1CCC2(CCOCC2NC(=O)c2ccccc2)CC1 (configuration not stated) | -1
O=C(CC(=O)c1ccccc1O)c1ccc(F)cc1 | -109*
Cn1cc(C(=O)N2CCOC(c3nc(Cc4cccc(C(F)(F)F)c4)no3)C2)cn1 (configuration not stated) | -25
Cc1ccc(S(=O)(=O)N(C)c2cncc(C(=O)N3CCCCCC3)c2)cc1 | -11
O=C(NCCc1csc(-c2ccccc2)n1)C1CCN(C(=O)Cc2ccc(Cl)cc2)CC1 | -48
CN(C)c1ncc2c(n1)[C@H]1CN(Cc3ccccc3F)C[C@@H]1S(=O)(=O)C2 | -103*
Cc1cccc(-c2nc(NC(=O)N3CCC(CCn4ccnc4C)CC3)n[nH]2)c1 | -9
CCOC(=O)c1cnc(SC)nc1-c1cccc2ccnn12 | -14
SMILES | Tg IFNy HTS
COCCOc1ccc(N)cc1C(F)(F)F | 52
CC(=O)SC1CC2=CC(=O)CCC2(C)C2CCC3(C)C(CCC34CCC(=O)O4)C12 (configuration not stated) | -25
CCN(CC)CCN1C[C@@H](C(=O)NCc2ccco2)C[C@@H]2OCC[C@@H]21 | 226
CN(Cc1cc(-c2ccncc2)no1)Cc1ccc(Cl)s1 | -13
Cc1cnc(C)c(-c2cc(O)c3c(c2)CN(C(=O)C2CCOCC2)CCO3)n1 | 0
COc1ccc(C(=O)N2CCN(c3cccc(C(F)(F)F)c3)CC2)cc1OC | -79*
Cc1cc(C)cc(NC(=O)N2CCC3(CC2)Nc2cc(C)ccc2-n2cccc23)c1 | -108*
Cc1cc(C)c(Cn2nc(C(C)(C)C)cc2C(=O)Nc2ccc3c(c2)OCO3)c(C)c1 | -99*
Cc1cccc(-c2nc(Cn3nnc(C(=O)NCc4ccc(C(F)(F)F)cc4)c3C)c(C)o2)c1 | 8
CCC(C(=O)NCc1csc(C)n1)N1Cc2ccccc2C1=O (configuration not stated) | 0
Cc1ccc(-c2nc(C(=O)N3CCCCC3c3cccnc3)c3n2CCCCC3)cc1 (configuration not stated) | 105
c1ccc(CNc2nccc(C3CCCC3)n2)nc1 | -6
COc1ccc2c(OCc3nnc4ccc(-c5ccccc5)nn34)ccnc2c1 | -5
CC(C)NC(=O)N1Cc2cc(C(=O)NC3Cc4ccccc4C3)nc(-c3cccc(-c4cccnc4)c3)c2[C@H]1CCO | -57
COc1ccc(-c2cc3c(=O)n(Cc4nc(-c5ccc(OC(C)C)cc5)oc4C)ccn3n2)cc1 | -54
O=C(O)CC1CCC2(CC1)CCN(C(=O)c1ccc(-n3ccnc3)cc1)CC2 | 1
COC(=O)C1=C(C)NC(C)=C(C(=O)OCC(C)C)C1c1ccccc1[N+](=O)[O-] (configuration not stated) | 17
Cc1nc(-c2ccc(F)cc2)sc1CCNC(=O)C(=O)Nc1ccc(F)c(Cl)c1 | 27
CN(Cc1noc(-c2ccccc2)n1)Cc1ncccc1C(=O)O | 23
CCc1noc(CC)c1C(=O)Nc1nc(-c2ccc(OC)c(OC)c2)cs1 | -82*
Cc1cncc(C(=O)N2CCO[C@H]3[C@@H](Oc4cccnc4)CC[C@H]32)c1 | 5
CC(C)CN1C[C@H]2[C@H](C(=O)Nc3ccccc3)CCS(=O)(=O)[C@H]2C1 | 1
CCCc1ccc(S(=O)(=O)N2CCC3(CC2)Nc2cc(F)ccc2-n2cccc23)cc1 | 0
N#Cc1c(N)nc(Sc2ccc(Cl)cc2)c(C#N)c1-c1ccccc1 | -92*
CSc1ccc(C2c3[nH]c4ccccc4c3CCN2C(=O)c2ccccc2)cc1 (configuration not stated) | -88*
SMILES | Tg IFNy HTS
CN1CCN(c2cccc(Nc3nc4c(-c5ccc(S(C)(=O)=O)cc5)cccn4n3)c2)CC1 | 17
COc1ccc(Nc2nc(-c3nnc(-c4cccc(Cl)c4)o3)nc3ccccc23)cc1OC | i
CS(=O)(=O)c1ccc(C(O)[C@H](CF)NC(=O)C(Cl)Cl)cc1 (some centres not stated) | -78*!
CCS(=O)(=O)N1CCN(c2ccc(Nc3ncc(C(N)=O)c(NC4CC4)n3)cc2)CC1 | -65
CC[C@H]1N(Cc2nccs2)CCC[C@]12CCC(=O)N2 | -28
COC(=O)Nc1cc(C)n(-c2ccccc2)n1 | -44
O=C(Nc1ccccc1OCCCc1ccccc1)c1ccccn1 | 5
CC(=O)Nc1ccc(NC(=O)CN2C(=O)CCc3cc(S(=O)(=O)N4CCC(C)CC4)ccc32)cc1 | 23
COCCN1C(=O)CCc2cc(NS(=O)(=O)c3ccc(F)cc3)ccc21 | 24
Cc1ccc2c(c1)cc(S(=O)(=O)c1ccccc1)c(=O)n2CC(=O)NC1CCCC1 | -20
CN(Cc1cnc(-c2ccccn2)nc1)Cc1cnn(-c2ccccc2)c1 | 4
Cc1ccc(C)c(NC(=O)c2nc(Nc3ccccc3)c3ccccc3n2)c1 | -61
CCSc1ccc2c(c1)N(CCCN1CCN(C)CC1)c1ccccc1S2 | -78*
Cc1csc(CN2CCOc3c(O)cc(-c4ccc(C)s4)cc3C2)n1 | -6
Cc1nc(-c2ccc(F)cc2)sc1CCNC(=O)COc1ccccc1F | -15
O=C(CN1C(=O)NC2(CCCCC2)C1=O)NC(Cc1cccs1)c1ccccn1 (configuration not stated) | 205
CN(Cc1cncnc1)[C@H]1CN(C(N)=O)[C@H]2CCCO[C@@H]12 | 17
Cc1nc(C)c2c(n1)CCN(CC1CCOC1)CC2 (configuration not stated) | 251
Cc1cc(C)n(-c2ccc(Cl)c(C(=O)Nc3cccc(Cn4cncn4)c3)c2)n1 | -1
O=C(CCC(=O)NC1CCCCCCC1)NCC(O)c1ccccc1 (configuration not stated) | 38
CCCNC(=O)N1CCc2nc(-c3ccc(OC)cc3)sc2C1 | -10
C[C@@H]1CCCCO[C@@H](CN(C)Cc2ccncc2)[C@H](C)CN([C@@H](C)CO)C(=O)c2cc(NC(=O)Cc3ccccc3)ccc2O1 | 120

Screens: PubChem, Broad Institute
